KCNH2 WT inh – KCNH2 (human, wildtype) channel inhibition | Q12809 | U2OS, BacMam KCNH2, thallium flux FluxOr; stronger effect = lower value | activity change, % at 1.84 µM | 340,000 tested, 0.37% active;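 active = maximum activity change below -70%; inconclusive = maximum activity change between -70% and -50%; inactive = maximum activity change above -50%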; note: % is set by controls: 0 for no effect and ±100 for the full control effect
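U2OS cells transduced with wild-type KCNH2 virus are loaded with FluxOr dye for 45 min, and thallium flux is measured in kinetic reads before and after stimulation buffer. Rate constants are normalized to DMSO controls.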
TRPV1 ag – activates the human vanilloid receptor TRPV1; TRPV1-expressing cells, Fluo-8 calcium influx, agonist mode; activation, % at 8.33 µM; 320,000 tested, 0.19% active; in the data active = activation above about 80%; inconclusive = between about 30% and that limit; note: 0% is about no effect
Target sequence (Q8NER1 whole entry, looked up): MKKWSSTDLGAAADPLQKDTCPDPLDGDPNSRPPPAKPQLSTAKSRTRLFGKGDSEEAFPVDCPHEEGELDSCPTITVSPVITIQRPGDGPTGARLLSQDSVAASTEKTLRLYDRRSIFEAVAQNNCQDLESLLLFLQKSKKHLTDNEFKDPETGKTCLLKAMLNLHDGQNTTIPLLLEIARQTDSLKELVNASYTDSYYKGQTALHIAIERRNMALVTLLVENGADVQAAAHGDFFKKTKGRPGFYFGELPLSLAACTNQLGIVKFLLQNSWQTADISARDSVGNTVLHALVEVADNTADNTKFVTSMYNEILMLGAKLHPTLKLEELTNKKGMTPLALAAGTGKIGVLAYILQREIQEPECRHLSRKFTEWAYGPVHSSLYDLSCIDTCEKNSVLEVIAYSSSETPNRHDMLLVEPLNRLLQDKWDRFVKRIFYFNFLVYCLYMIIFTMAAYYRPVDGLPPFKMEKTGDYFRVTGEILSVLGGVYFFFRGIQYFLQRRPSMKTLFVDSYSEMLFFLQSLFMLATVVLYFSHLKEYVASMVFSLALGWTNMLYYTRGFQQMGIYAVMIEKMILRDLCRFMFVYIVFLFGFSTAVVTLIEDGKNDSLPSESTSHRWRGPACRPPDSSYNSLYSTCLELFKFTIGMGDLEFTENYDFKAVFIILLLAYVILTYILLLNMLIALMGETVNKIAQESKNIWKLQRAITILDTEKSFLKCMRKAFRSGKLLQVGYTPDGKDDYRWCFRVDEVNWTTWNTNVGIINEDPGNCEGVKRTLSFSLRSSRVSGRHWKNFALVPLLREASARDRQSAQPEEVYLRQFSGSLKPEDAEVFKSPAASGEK
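TRPV1-expressing cells were cultured overnight at 35.5C and loaded with Fluo-8 calcium dye for 40 to 90 min at room temperature. After a 10 s baseline, compound was added and calcium influx was read kinetically for 3 min (ex 480/em 520 nm).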
TRPV1 PAM – enhances activation of the human vanilloid receptor TRPV1 | Q8NER1 | potentiation, % at 8.33 µM | 320,000 tested, 0.02% active | TRPV1-expressing cells, Fluo-8 calcium influx, capsaicin EC20 potentiation; in the data active = potentiation above about 80%; inconclusive = between about 30% and that limit; note: 0% is about no effect
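Cells expressing TRPV1 were dye-loaded with Fluo-8 and read kinetically: 10 s baseline, 3 min after compound (agonist portion), then 2 min after EC20 capsaicin (allosteric enhancer portion). Calcium-bound dye fluorescence at 480/520 nm.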
KCNH2 3.1 block – KCNH2 3.1 (human) potassium channel inhibition | U2OS KCNH2 3.1, thallium flux FluxOr; stronger effect = lower value | 340,000 tested, 0.95% active | activity change, % (tested at about 1.8 µM) | AID 720553;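 active = maximum activity change below -70%; inconclusive = maximum activity change from -70% to -50%; inactive = maximum activity change above -50%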;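 note: thallium influx rate constant from kinetic fluorescence after stimulation buffer; % is set by controls: 0 for no effect and ±100 for the full control effect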
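U2OS cells transduced with KCNH2 3.1 mutant virus (1.77 x 10^8 /mL, 4 h), plated overnight at 37 C, loaded 45 min with FluxOr dye plus Red40 quencher. Thallium flux rate constant from kinetic reads after stimulation buffer, normalised to controls.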
The depositor's hits bear a star; ? = inconclusive; nt = no result shown. The list is not random: actives were taken first. Their share in the collection is about 1.2%.

SMILES | KCNH2 WT inh | TRPV1 ag | TRPV1 PAM | KCNH2 3.1 block
O=P(NC(c1ccccc1)c1ccccc1)(Oc1ccccc1)Oc1ccccc1 | 23.4 | 18.8 | -5.2 | -88.2*
Cc1ccc(-c2nc(N(C)C3CCN(C)CC3)c3ccccc3n2)cc1 | -2.7 | 2.6 | -0.8 | 7.7
O=S1(=O)CC2(N3CCOCC3)CCCCC21 (stereo unspecified) | -14.7 | 6.0 | -6.4 | -94.0*
CS(=O)(=O)c1ccc(C2=C(CNC(=O)c3ccc([N+](=O)[O-])cc3)[C@H]3CC[C@@H](C2)N3CCOc2ccccc2)cc1 | -91.9* | nt | nt | -110.5*
CCOc1cc2c(cc1OCC)-n1cccc1C(c1ccc(OC(F)F)cc1)NC2 (stereo unspecified) | -13.3 | 2.2 | 23.6 | -81.9*
Clc1ccc(C(OCCN2CCCCC2)c2ccccc2)cc1 (stereo unspecified) | -17.4 | -0.3 | -10.7 | -101.7*
Cc1ccc(C(=O)N[C@@H](C)CN2C3=NC[C@H](Cc4ccccc4)N3C[C@H]2Cc2ccc(O)cc2)cc1Br | -84.8* | -1.5 | ? | -11.7
CS(=O)(=O)c1ccc(C2=C(CNC(=O)c3ccc([N+](=O)[O-])cc3)[C@H]3CC[C@@H](C2)N3Cc2ccccc2)cc1 | -85.7* | nt | nt | -101.4*
CCN(CCCl)c1cc(CN(C)C)cc(NC(=O)c2ccc(C(=O)Nc3cc(CN(C)C)cc(N(CC)CCCl)c3)cc2)c1 | -9.5 | nt | nt | -10.4
Cc1cccc(NP(=O)(Oc2ccccc2)Oc2ccccc2)c1C | -242.2* | 16.5 | -1.0 | -7.2
CC(Cc1ccccc1)NCC(=O)Nc1cc(N(C)C)nc2ccccc12 (stereo unspecified) | 2.0 | 17.1 | -15.9 | -100.3*
Cn1c(O)c(/C=C/C=Nc2ccccc2)c(=O)n(C)c1=O | -87.7* | 14.5 | -11.8 | 0.8
CNC(=O)Oc1ccc(N(C)C)cc1C(C)C | -3.7 | -9.5 | ? | 0.8
Cn1c(O)c(C=Nc2ccccc2)c(=O)n(C)c1=O | 8.2 | 2.2 | -0.1 | -1.8
O=C(CN1CC=C(c2ccccc2)CC1)NC(=O)NCc1ccco1 | -8.2 | -0.8 | -8.4 | -90.3*
COC1C(O)C(C)OC(OC2C(Oc3cccc4c(O)c5c(=O)oc6ccc(C)c7c(=O)oc(c34)c5c67)OC(C)C(O)C2O)C1O (stereo unspecified) | -1.9 | nt | nt | 11.6
C1CC2NCCC3NCCC(N1)N32 (stereo unspecified) | -5.5 | 7.2 | -12.2 | 3.5
O=C(CCN1CC=C(c2ccccc2)CC1)NCc1ccccc1 | 0.9 | nt | nt | -7.5
CS(=O)(=O)c1ccc(C2=C(CNC(=O)c3cccnc3)[C@H]3CC[C@@H](C2)N3Cc2ccccc2)cc1 | -26.1 | nt | nt | ?
Oc1ccc2c3c1O[C@H]1c4[nH]c5ccccc5c4C[C@@]4(O)C(C2)N(CC2CC2)CC[C@]314 | nt | -3.6 | 1.4 | nt
Cc1nc2cc([N+](=O)[O-])ccc2c(=O)n1-c1cccc(Br)c1 | 2.8 | nt | nt | -13.0
O=C(COc1ccc2ccccc2c1)N1CCN(Cc2c[nH]c3ccccc23)CC1 | 18.8 | 25.1 | -9.0 | -9.7
CN1CCN(c2ccc([N+](=O)[O-])c3no[n+]([O-])c23)CC1 | -1.8 | 4.1 | -8.1 | -0.6
COc1ccc(CN2CCN(C(=O)COc3ccc4ccccc4c3)CC2)c(OC)c1 | -24.2 | 23.2 | -7.1 | -92.8*
COC(=O)C(O)(c1ccc(N(C)C(=O)c2cccs2)cc1)C(F)(F)F (stereo unspecified) | 3.1 | 6.8 | -5.5 | 2.7
SMILES | KCNH2 WT inh | TRPV1 ag | TRPV1 PAM | KCNH2 3.1 block
CCCOc1ccccc1NP(=O)(Oc1ccccc1)Oc1ccccc1 | 10.5 | ? | -6.7 | -1.9
Cc1ccc(Cn2nc(C(=O)Nc3ccc(Br)cc3)cc2C)cc1 | -8.1 | 107.9* | -2.7 | -7.5
O=C(COc1ccc(Br)cc1)N1CCN(Cc2c[nH]c3ccccc23)CC1 | -79.9* | 25.6 | -12.2 | -71.6*
CN1CC(C(=O)c2ccc([N+](=O)[O-])cc2)C(c2ccc(Cl)cc2)C1 (stereo unspecified) | -13.4 | 6.0 | 9.1 | -72.8*
CCOP(=O)(OCC)C(NC(=O)c1cccc2ccccc12)C(Cl)(Cl)Cl (stereo unspecified) | -5.3 | -3.2 | 3.4 | -4.6
CCOC(=O)C1(CCOc2ccccc2)CCN(C2Cc3ccccc3C2)CC1 | -10.8 | 2.0 | 1.2 | -121.1*
OCC(Br)CBr (stereo unspecified) | 1.3 | -2.7 | 4.8 | -2.7
Oc1ccc2c3c1O[C@H]1c4[nH]c5ccccc5c4C[C@@]4(O)[C@@H](C2)N(CC2CC2)CC[C@]314 | 34.0 | 1.7 | 7.1 | -70.5*
Cc1ccc(S(=O)(=O)c2nc(-c3ccccc3Cl)oc2N(C)C2CCN(C)CC2)cc1 | ? | nt | nt | -80.1*
C=CCC1(CCCCC)C(=O)NC(=S)NC1=O | -81.5* | nt | nt | 9.4
CCC(=Nc1ccc2c(c1)CCC2)c1c(O)n(-c2ccc(OC)cc2)c(=O)[nH]c1=O | -104.3* | 2.8 | -7.8 | 3.9
O=C(NCC1=C(c2cccc3ccccc23)C[C@@H]2CC[C@H]1N2Cc1ccco1)c1ccc([N+](=O)[O-])cc1 | -24.1 | nt | nt | -93.3*
O=c1c2ccccc2nc(CNCC2CCCO2)n1-c1ccc(F)cc1 (stereo unspecified) | -3.7 | 1.2 | -8.9 | 2.8
CSc1ccc(C(=O)C2CCCN(Cc3cc4ccccc4[nH]3)C2)cc1 (stereo unspecified) | -18.2 | 17.4 | 0.9 | -104.5*
O=[N+]([O-])c1ccc(N(CCO)CCO)c2c1no[n+]2[O-] | -33.8 | nt | nt | -92.0*
C=CCn1c(O)c(C(C)=NCCCn2ccnc2)c(=O)[nH]c1=O | 6.7 | 1.0 | 7.5 | 14.4
CCOC(=O)c1cccc(C2=C(CNC(=O)c3nccs3)[C@H]3CC[C@@H](C2)N3Cc2ccccc2)c1 | 18.3 | nt | nt | -84.5*
O=P(Nc1ccccc1)(Oc1ccccc1)Oc1ccccc1 | 28.5 | 20.5 | -3.8 | 7.3
COC[C@H]1OC(=O)c2coc3c2[C@@]1(C)C1=C(C3=O)[C@@H]2CCC(=O)[C@@]2(C)C[C@H]1OC(C)=O | 26.9 | nt | nt | -1.6
O=C(NCC1=C(c2ccc3ccccc3c2)C[C@@H]2CC[C@H]1N2Cc1ccco1)c1cccnc1 | 0.9 | nt | nt | -21.1
CCC(=Nc1ccc2c(c1)CCC2)c1c(O)n(C)c(=O)n(C)c1=O | -0.8 | 0.1 | 5.0 | 4.2
COC(=O)C1=C(c2ccc(C(C)=O)cc2)C[C@@H]2CC[C@H]1N2C(=O)N1CCCC1 | 2.1 | -3.9 | -4.6 | -89.8*
CN1CCN(c2ccc([N+](=O)[O-])c(Sc3nncn3C)c2)CC1 | 3.4 | 11.5 | -6.8 | -123.2*
COC(=O)C1=C(c2ccc(C(C)=O)cc2)C[C@@H]2CC[C@H]1N2C(=O)N1CCCCC1 | 12.7 | 0.8 | -2.8 | -4.5
CN(C)CCSCc1nnc2n1-c1ccc(Cl)cc1C(c1ccccc1Cl)=NC2 | -31.7 | nt | nt | -76.5*

High-throughput results: PubChem, National Center for Advancing Translational Sciences (NCATS)
